Calls of active or inactive are those of the source.

For experiment [1], the system named is PRMT1 (protein arginine N-methyltransferase 1). As to the kind of experiment: PRMT1 binders on small-molecule microarrays, primary screen, biochemical, small-molecule microarray, 635 nm fluorescence (AID 1088).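 Further: binding of Prmt1 protein to compounds spotted on small-molecule microarray slides.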 Conditions: small-molecule microarray binding, higher = more signal.
Experiment [2] in a line: yeast growth modulation, basal conditions, primary screen, YJM789 clinical isolate, OD600, 24 h (AID 1089).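 Further: growth of clinical yeast isolate S. cerevisiae YJM 789 seeded 1000 cells per well; test concentration not given here.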 Conditions: S. cerevisiae YJM789 growth, higher = more signal, called active from +8 up or from −8 down.
The nature of experiment [3]: fission yeast growth modulation, primary screen, strain 972, OD600, 24 h, no modulator (AID 1090).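 Further: basal condition with compound alone and no growth modifier present; test concentration not given here.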 Conditions: S. pombe 972 growth, higher = more signal, called active from +8 up or from −8 down.
Experiment [4] is described as follows: S. cerevisiae growth modulation with rapamycin, primary screen, strain BY4716, OD600, 96 h (AID 1091). Further: test concentration not given here. As to conditions: higher = more signal, called active from +8 up or from −8 down.
Experiment [5] has as its target Torsin-1A-interacting protein 2 (Homo sapiens) (UniProt Q8NFQ8). As to the kind of experiment: LULL1 binders on small-molecule microarray, primary screen, cell lysate, human LULL1 lysate, 635/667 nm fluorescence (AID 1092).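 Further: probe is lysate of COS7 cells overexpressing human LULL1; score merges per-feature 667 nm fluorescence with signal-to-noise.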 As to conditions: hLULL1 lysate binding, 635 nm fluorescence, higher = more signal.
The nature of experiment [6]: E. coli growth modulation, two-sided OD650, primary screen, E. coli filamentation project, strain DRC41, 24 h (AID 1093).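 Further: MC1000 strain lacking acrAB efflux and sulA so SOS filamentation is blocked; test concentration not given here.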 Conditions: OD650, 24 h, higher = more signal, called active from +8 up or from −8 down.
The nature of experiment [7]: small-molecule microarray binders of probe aLefty2, primary screen, biochemical, biotinylated probe, 635/667 nm fluorescence (AID 1094).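 Further: score merges spot fluorescence near 667 nm with spot signal-to-noise ratio.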 Conditions: higher = more signal.
Experiment [8] has as its system Noggin (protein binding on small-molecule microarray). Put plainly: Noggin binders on small-molecule microarray, primary screen, biochemical, 635/667 nm fluorescence (AID 1095).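 Further: score merges 667 nm feature fluorescence with signal to noise over triplicate slides.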 As to conditions: 635 nm fluorescence, higher = more signal.
Experiment [9] concerns the target Neurogenic locus notch homolog protein 3 (Homo sapiens) (UniProt Q9UM47). Put plainly: NOTCH3 binders on small-molecule microarray, primary screen, biochemical, 635/667 nm fluorescence (AID 1096). As to conditions: NOTCH3 binding, 635 nm fluorescence, higher = more signal.
Experiment [10] in a line: small-molecule microarray binders of probe aEGFR, primary screen, biochemical, biotinylated probe, 635/667 nm fluorescence (AID 1097).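 Further: probe is a biotinylated anti-EGFR antibody binding compounds printed on slides; score combines fluorescence near 667 nm and signal to noise of each spot.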 As to conditions: higher = more signal.
Experiment [11] concerns Plasmodium falciparum Sir2 (PF13_0152, Sir2A). As to the kind of experiment: pfSir2 binders on small-molecule microarrays, primary screen, biochemical, small-molecule microarray, 635 nm fluorescence (AID 1098).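 Further: score merges spot fluorescence intensity with its signal-to-noise ratio.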 As to conditions: small-molecule microarray binding, fluorescence 635 nm; higher = more signal.
Experiment [12] can be described thus: small-molecule microarray binders of probe aDKK1, primary screen, biochemical, biotinylated probe, 635/667 nm fluorescence (AID 1099).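 Further: score merges 667nm spot fluorescence with signal to noise across triplicate slides; reference of the scale not given here.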 As to conditions: higher = more signal.
A short description of experiment [13]: small-molecule microarray binders of probe aCHRDL2, primary screen, biochemical, biotinylated probe, 635/667 nm fluorescence (AID 1100). As to conditions: higher = more signal.
Experiment [14] can be described thus: splicing luciferase reporter signal modulators, primary screen, spliceosome inhibition project, cell-based, HEK293, splice +/- reporter (AID 1101).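 Further: HEK293 cells carrying a splicing-competent luciferase reporter gene; test concentration not given here.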 As to conditions: luminescence, 24 h, higher = more signal, called active from +8 up or from −8 down.
In experiment [15] the target is Fibroblast growth factor 10 (Homo sapiens) (UniProt O15520). As to the kind of experiment: FGF10 binders on small-molecule microarrays, primary screen, biochemical, small-molecule microarray, 635 nm fluorescence (AID 1102). Conditions: FGF10 binding, fluorescence 635 nm, higher = more signal.
Sequence of Fibroblast growth factor 10 (Homo sapiens) (O15520 whole entry, looked up): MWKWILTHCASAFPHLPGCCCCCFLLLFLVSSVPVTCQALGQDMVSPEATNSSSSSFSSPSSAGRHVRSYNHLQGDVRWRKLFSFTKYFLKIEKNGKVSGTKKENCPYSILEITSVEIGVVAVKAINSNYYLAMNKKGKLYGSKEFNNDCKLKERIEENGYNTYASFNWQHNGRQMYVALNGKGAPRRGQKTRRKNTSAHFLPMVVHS
In experiment [16] the test system is glycogen synthase kinase-3 (GSK3A per assay name; protocol says GSK3B). As to the kind of experiment: GSK3 binders on small-molecule microarrays, primary screen, biochemical, small-molecule microarray, 635 nm fluorescence, GSK3A (AID 1103). Further: the record names both GSK3A and GSK3B. Conditions: small-molecule microarray binding, fluorescence 635 nm; higher = more signal.
The target in experiment [17] is Epidermal growth factor receptor (Homo sapiens) (UniProt P00533). Put plainly: EGFR binders on small-molecule microarrays, primary screen, biochemical, small-molecule microarray, 635 nm fluorescence (AID 1104).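 Further: score merges 667 nm emission intensity with spot signal to noise over triplicate slides.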 Conditions: EGFR binding, higher = more signal.
Sequence of Epidermal growth factor receptor (Homo sapiens) (P00533 whole entry, looked up): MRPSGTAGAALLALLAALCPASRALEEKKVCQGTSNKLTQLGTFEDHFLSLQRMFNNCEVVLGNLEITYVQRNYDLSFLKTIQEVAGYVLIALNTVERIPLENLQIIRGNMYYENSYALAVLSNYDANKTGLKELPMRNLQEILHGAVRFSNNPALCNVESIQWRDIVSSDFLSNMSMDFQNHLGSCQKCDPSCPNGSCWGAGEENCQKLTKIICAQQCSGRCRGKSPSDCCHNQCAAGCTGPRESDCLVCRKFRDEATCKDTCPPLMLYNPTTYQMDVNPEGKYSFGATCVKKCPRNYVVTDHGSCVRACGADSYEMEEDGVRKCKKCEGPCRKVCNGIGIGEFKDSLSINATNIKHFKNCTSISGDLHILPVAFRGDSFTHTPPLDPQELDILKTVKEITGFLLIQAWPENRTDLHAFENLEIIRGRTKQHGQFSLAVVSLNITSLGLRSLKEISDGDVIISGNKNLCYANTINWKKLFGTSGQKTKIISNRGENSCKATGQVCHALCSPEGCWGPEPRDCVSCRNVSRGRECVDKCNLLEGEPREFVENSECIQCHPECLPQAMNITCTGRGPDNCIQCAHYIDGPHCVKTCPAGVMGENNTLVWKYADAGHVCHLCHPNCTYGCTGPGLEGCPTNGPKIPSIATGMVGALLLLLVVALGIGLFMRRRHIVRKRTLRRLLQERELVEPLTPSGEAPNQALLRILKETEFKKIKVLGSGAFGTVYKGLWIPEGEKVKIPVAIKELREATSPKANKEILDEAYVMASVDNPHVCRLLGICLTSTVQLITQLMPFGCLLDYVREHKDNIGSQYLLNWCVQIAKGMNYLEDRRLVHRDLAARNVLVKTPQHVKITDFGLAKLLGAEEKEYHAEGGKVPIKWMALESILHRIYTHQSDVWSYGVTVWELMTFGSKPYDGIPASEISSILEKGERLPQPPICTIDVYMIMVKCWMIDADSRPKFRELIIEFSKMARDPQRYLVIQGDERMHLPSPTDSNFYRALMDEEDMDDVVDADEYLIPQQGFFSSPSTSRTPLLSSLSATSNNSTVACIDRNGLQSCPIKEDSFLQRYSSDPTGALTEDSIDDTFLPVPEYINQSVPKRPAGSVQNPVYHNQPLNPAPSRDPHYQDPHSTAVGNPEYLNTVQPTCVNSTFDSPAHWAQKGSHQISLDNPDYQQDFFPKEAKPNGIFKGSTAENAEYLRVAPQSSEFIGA
Experiment [18] addresses Follistatin-related protein 3 (Homo sapiens) (UniProt O95633). Put plainly: FSTL3 binders on small-molecule microarrays, primary screen, biochemical, small-molecule microarray, 635 nm fluorescence (AID 1105).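 Further: score merges emission near 667 nm and signal to noise per printed spot across three slides.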 As to conditions: FSTL3 binding, higher = more signal.
In experiment [19] the target is Dickkopf-related protein 1 (Homo sapiens) (UniProt O94907). As to the kind of experiment: DKK1 binders on small-molecule microarrays, primary screen, biochemical, small-molecule microarray, 635 nm fluorescence scan (AID 1106).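 Further: score merges emission near 667 nm with signal to noise over three replicate slides.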 As to conditions: DKK1 binding, higher = more signal.
Sequence of Dickkopf-related protein 1 (Homo sapiens) (O94907 whole entry, looked up): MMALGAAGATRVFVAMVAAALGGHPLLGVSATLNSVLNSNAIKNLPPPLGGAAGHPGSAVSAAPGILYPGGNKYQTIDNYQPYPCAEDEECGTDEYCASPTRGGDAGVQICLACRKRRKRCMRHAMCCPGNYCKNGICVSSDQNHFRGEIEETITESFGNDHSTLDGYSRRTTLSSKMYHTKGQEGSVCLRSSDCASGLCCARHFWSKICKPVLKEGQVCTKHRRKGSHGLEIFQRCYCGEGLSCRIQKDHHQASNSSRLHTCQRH
Experiment [20] relates to Inhibin beta A chain (activin A). Put plainly: INHBA (activin A) binders on microarrays, primary screen, biochemical, small-molecule microarray, 635 nm fluorescence scan (AID 1107).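 Further: mouse activin A protein probed at 4.33 µg/mL on printed slides; score merges bound-protein fluorescence near 667 nm with spot signal-to-noise.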 Conditions: small-molecule microarray binding, higher = more signal.

Sequence of Neurogenic locus notch homolog protein 3 (Homo sapiens) (Q9UM47 whole entry, looked up): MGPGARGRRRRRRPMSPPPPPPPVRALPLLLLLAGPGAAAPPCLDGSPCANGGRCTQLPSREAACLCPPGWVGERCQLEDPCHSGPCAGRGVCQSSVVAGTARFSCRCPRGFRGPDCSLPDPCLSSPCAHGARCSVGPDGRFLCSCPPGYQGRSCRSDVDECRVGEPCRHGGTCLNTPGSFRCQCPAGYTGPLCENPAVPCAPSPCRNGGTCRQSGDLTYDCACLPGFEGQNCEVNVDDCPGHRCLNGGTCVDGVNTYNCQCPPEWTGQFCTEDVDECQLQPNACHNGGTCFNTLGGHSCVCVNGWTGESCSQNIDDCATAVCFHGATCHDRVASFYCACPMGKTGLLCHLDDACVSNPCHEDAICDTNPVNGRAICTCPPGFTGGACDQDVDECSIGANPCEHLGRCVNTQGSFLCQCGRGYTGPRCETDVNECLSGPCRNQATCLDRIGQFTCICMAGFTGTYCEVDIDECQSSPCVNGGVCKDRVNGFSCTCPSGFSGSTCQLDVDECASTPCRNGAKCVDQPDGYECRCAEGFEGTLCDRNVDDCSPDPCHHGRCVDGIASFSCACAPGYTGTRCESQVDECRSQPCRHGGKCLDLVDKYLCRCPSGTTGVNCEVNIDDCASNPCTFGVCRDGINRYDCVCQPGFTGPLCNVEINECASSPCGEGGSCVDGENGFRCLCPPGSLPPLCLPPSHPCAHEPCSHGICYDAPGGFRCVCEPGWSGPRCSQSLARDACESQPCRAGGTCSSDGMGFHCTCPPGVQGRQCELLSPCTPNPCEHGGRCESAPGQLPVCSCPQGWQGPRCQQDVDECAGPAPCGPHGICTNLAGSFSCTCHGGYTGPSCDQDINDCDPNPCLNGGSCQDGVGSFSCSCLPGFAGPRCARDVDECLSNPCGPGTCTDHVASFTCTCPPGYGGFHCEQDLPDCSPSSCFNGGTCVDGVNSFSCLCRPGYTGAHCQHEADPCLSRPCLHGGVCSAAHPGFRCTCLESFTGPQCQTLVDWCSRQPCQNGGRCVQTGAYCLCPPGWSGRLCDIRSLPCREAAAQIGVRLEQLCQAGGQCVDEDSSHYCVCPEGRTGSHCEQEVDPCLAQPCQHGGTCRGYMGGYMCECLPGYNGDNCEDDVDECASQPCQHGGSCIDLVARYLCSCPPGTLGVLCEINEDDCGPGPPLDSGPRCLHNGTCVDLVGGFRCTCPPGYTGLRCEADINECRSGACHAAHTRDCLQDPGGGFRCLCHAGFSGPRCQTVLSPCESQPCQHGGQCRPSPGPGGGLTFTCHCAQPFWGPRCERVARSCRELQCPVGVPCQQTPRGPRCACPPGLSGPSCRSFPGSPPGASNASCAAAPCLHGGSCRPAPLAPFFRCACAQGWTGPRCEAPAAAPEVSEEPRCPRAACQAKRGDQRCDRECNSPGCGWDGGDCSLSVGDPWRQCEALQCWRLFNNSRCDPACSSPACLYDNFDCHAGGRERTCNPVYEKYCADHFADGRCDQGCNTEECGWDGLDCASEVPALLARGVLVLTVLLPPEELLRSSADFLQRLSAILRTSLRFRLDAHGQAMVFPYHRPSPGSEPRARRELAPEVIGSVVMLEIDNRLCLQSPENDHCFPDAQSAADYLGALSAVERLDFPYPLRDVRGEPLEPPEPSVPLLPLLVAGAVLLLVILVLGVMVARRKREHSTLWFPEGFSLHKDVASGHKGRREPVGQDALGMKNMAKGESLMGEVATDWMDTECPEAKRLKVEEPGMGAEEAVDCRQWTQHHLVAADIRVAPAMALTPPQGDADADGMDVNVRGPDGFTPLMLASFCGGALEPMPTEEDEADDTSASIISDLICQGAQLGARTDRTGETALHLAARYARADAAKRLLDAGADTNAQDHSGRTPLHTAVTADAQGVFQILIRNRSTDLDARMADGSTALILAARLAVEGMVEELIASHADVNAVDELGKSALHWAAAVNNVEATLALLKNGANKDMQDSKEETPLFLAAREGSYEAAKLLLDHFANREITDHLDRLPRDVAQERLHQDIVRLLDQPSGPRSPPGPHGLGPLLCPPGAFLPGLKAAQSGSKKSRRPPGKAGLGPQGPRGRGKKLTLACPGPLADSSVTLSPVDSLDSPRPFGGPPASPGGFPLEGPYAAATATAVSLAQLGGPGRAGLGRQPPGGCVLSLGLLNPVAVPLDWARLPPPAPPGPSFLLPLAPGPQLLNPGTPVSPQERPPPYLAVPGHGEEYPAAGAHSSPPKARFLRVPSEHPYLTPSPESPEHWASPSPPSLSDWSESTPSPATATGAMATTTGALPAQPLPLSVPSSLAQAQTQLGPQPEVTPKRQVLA
Sequence of Follistatin-related protein 3 (Homo sapiens) (O95633 whole entry, looked up): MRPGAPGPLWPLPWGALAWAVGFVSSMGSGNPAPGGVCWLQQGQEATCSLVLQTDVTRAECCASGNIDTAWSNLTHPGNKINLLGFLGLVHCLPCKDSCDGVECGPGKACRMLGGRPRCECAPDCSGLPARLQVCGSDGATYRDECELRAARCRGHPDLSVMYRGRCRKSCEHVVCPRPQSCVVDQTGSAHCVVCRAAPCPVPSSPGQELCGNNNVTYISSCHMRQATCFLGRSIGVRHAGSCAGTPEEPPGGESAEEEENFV
Sequence of Torsin-1A-interacting protein 2 (Homo sapiens) (Q8NFQ8 whole entry, looked up): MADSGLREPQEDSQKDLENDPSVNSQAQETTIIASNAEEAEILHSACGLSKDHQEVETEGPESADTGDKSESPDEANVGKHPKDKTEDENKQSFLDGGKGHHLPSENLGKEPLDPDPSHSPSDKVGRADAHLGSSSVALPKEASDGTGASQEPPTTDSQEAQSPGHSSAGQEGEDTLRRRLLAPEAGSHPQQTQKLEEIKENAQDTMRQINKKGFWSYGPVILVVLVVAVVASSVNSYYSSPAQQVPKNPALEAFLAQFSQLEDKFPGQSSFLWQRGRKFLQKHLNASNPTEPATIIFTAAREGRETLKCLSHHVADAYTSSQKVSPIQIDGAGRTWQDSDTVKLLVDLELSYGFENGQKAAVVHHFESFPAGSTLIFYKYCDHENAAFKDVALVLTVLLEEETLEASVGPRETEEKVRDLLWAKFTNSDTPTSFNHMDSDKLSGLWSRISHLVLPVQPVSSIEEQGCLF

As to `O=C1C[C@@H](O)[C@@H](O)[C@@H]2[C@@H]3C(=O)N(Cc4ccc5c(c4)OCO5)C(=O)[C@@H]3CC[C@H]12`, the composite z-score in experiment [1] is 0.0008; in experiment [5], 0.443; in experiment [7], -0.136; in experiment [8], 0.318; in experiment [9], 0.406; in experiment [10], 0.0135. Besides, the composite z-score was 0.063 in experiment [11]; -0.312 in experiment [12]; -0.406 in experiment [13]; 0.309 in experiment [15]; 0.7 in experiment [16]; 0.368 in [17]. For the same molecule, the results for the composite z-score in experiment [18], in experiment [19] and in experiment [20] were 0.703, 0.593 and 0.128, respectively. In addition, the z-score is 0.264 (inactive) in [2]; -0.587 (inactive) in experiment [3]; -0.511 (inactive) in experiment [4]; 0.378 (inactive) in experiment [6]; 1.03 (inactive) in experiment [14].
`CO[C@@H]1COC(=O)[C@@H]2CCCN2C(=O)[C@@H](C)COC(=O)CC=C[C@H]1C`: the composite z-score in [1] was 1.41; in experiment [5], 0.882; in [7] it was -0.0438; in experiment [8], 1.18; in experiment [9], 0.943; in [10] it was -0.0788. Further, the composite z-score is 0.13 in experiment [11]; -0.552 in experiment [12]; -0.522 in experiment [13]; 0.959 in [15]; 1.28 in experiment [16]; 0.598 in experiment [17]. Further, the composite z-score in [18] is 0.993; in experiment [19], 1.12; in experiment [20], -0.282. In addition, the z-score in experiment [2] was -0.414 (inactive); in [3] it was 0.0992 (inactive); in experiment [4], -1.14 (inactive); in experiment [6] it was -0.152 (inactive); in experiment [14], -0.203 (inactive).
For the molecule `CC(C)C[C@H](NC(=O)CCC1CC(OC(=O)NCc2cccc3ccccc23)CC2(CCCC(COC(=O)NCc3ccccc3)O2)O1)C(=O)NCC(c1ccccc1)c1ccccc1` (stereo not given in full), the composite z-score is 1.56 in [1]; 1.97 in experiment [5]; -0.166 in experiment [7]; 1.64 in experiment [8]; 1.09 in experiment [9]; -0.0333 in experiment [10]. For the same molecule, the composite z-score in experiment [11] was 0.683; in experiment [12] it was -0.0553; in [13], -0.304; in [15], 1.26; in experiment [16] it was 0.91; in experiment [17] it was 0.667. Moreover, the composite z-score in experiment [18] was 1.12; in experiment [19], 0.861; in [20], -0.156. The z-score is -0.852 (inactive) in experiment [2]; 0.333 (inactive) in [3]; -0.576 (inactive) in experiment [4]; 0.94 (inactive) in experiment [6]; 0.536 (inactive) in [14].
`CO[C@@H]1COC(=O)[C@H](CCSC)NC(=O)CC=C[C@@H](C)COC(=O)[C@H](C)NC(=O)CC=C[C@H]1C`: the composite z-score in [1] was 1.39; in [5], -0.0068; in [7] it was -0.247; in experiment [8], 0.783; in experiment [9] it was 0.989; in experiment [10], -0.201. Further, the composite z-score in [11] was 0.931; in experiment [12] it was -0.34; in experiment [13], -0.833; in experiment [15], 0.816; in experiment [16], 0.856; in experiment [17] it was 0.953. The composite z-score in experiment [18] was 1.1; in experiment [19], 1.19; in [20], -0.0263. Moreover, the z-score is 0.153 (inactive) in experiment [2]; -0.266 (inactive) in experiment [3]; 0.291 (inactive) in experiment [4]; 1.01 (inactive) in experiment [6]; 0.0885 (inactive) in experiment [14].
Turning to `CCc1cc2c(nc1CC)CCN(CCC(C)=NO[C@H](C)c1cn([C@@H]3COC[C@H]3O)nn1)C2`, the composite z-score in [1] was -0.104; in experiment [5] it was -0.179; in experiment [7], -0.0936; in experiment [8] it was 0.0613; in experiment [9] it was 0.551; in [10] it was 0.0004. Moreover, the composite z-score in [11] was 0.346; in experiment [12], -0.156; in experiment [13] it was -0.334; in experiment [15], 0.189; in experiment [16], 0.229; in [17], 0.545. Besides, the composite z-score in [18] came to 0.433; in experiment [19] it was 0.611; in experiment [20], 0.468. Besides, the z-score was 0.485 (inactive) in [2]; 0.308 (inactive) in experiment [3]; 0.668 (inactive) in experiment [4]; -0.216 (inactive) in [6]; 0.212 (inactive) in experiment [14].
